Assay outcomes as filed in PubChem.
A selection: hits, their analogues and other compounds. The true share with any hit is near 8.9%.
SW480 rereplic: induces DNA re-replication in SW480 colon adenocarcinoma cells; SW480 DNA re-replication, Hoechst DNA content imaging, 48 h; 340,000 tested, 1.8% active; Potency, µM (doses to about 46.1 µM), hits mostly activators; AID 624297; further: nearly all actives have a fitted effect of over 55% in size
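First, 250 cells per well were seeded. Next, compound or vehicle (23 nL) was pinned in, plates sat 48 hr at 37 C. Finally Hoechst was added for 40 min before fluorescence scanning.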
DRD3 antagonist: D3 dopamine receptor (human) antagonism; P35462; D3R cells, DiscoveRx beta-arrestin luminescence, antagonist mode; hits give low values; max response, negative = inhibition, %; 360,000 tested, 2.5% active; AID 652054; in the data active means max response below about -50%; inconclusive means no clear call, values can overlap the other calls
Target sequence (P35462 whole entry, looked up): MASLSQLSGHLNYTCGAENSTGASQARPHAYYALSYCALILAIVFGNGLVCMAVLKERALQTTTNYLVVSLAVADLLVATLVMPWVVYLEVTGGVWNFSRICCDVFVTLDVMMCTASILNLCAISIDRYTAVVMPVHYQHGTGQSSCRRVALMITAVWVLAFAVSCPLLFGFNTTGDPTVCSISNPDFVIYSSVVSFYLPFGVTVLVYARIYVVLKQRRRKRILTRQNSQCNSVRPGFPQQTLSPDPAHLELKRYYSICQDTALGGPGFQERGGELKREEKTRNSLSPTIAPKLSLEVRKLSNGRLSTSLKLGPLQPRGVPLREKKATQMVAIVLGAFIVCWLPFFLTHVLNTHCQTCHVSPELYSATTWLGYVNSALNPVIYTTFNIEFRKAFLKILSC
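Cells plated overnight at 1500 cells/well, then exposed to library compounds with dopamine controls for 90 minutes at 37 degrees C. DiscoveRx reagent added for 30–60 minutes at room temperature; luminescence read, quantitative HTS format.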
D3 ag: D3 dopamine receptor (human) agonism; D3R DiscoveRx beta-arrestin cells, luminescence, 90 min; max activation, %; 410,000 tested, 0.58% active; in the data active means max activation above about 30%
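Agonist mode: compounds and dopamine controls were applied to plated cells for 90 min at 37 degrees C after an overnight attachment at 1500 cells/well. Luminescent read-out followed 30 - 60 minutes at room temperature with DiscoveRx detection reagent.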
MCF10A rereplic: DNA re-replication induction in MCF 10a cells. Potency, µM (top dose mostly 46.1 µM), actives largely listed as activators. MCF 10A DNA re-replication, Hoechst nuclear intensity, 48 h. 350,000 tested, 2.9% active; further: nearly all actives have a fitted effect of over 50% in size
KB-3-1 tox: kills parental KB-3-1 adenocarcinoma cells | 400,000 tested, 1.4% active | KB-3-1 viability, CellTiter-Glo ATP luminescence, 72 h | AID 1347075 | Potency, µM (highest dose often 46.1 µM), hits mostly cytotoxic; further: nearly all actives have a fitted effect of over 60% in size
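Luminescent ATP read-out (CellTiter-Glo) measures survival of drug-naive KB-3-1 cells after 72 h compound exposure at 37 °C. Titration series was screened from lowest to highest concentration, with DMSO vehicle plates as background controls.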
KB-V1 cytotox: KB-V1 MDR subline cytotoxicity; KB-V1 MDR cells viability, CellTiter-Glo, 72 h; Potency, µM (top dose mostly 46.1 µM), actives largely listed as cytotoxic; 400,000 tested, 3.4% active; further: nearly all actives have a fitted effect of over 60% in size
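Compound-treated KB-V1 multidrug-resistant cells, 72 h, 37 degrees C; viability by CellTiter-Glo. Fitted qHTS curves give the values.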
A number is an active result; n = inactive; u = inconclusive; x = no result shown; [ ] = another dose, or the depositor's remark. Unless noted, the call rests on the fitted dose curve; in most records, active means well fitted curve in the direction sought with a large enough effect; inconclusive means small, poorly fitted or top-dose-only effect, or another doubt; inactive means no such curve, though single readings can be large; an effect the other way counts as inactive or inconclusive.

SMILES | SW480 rereplic | DRD3 antagonist | D3 ag | MCF10A rereplic | KB-3-1 tox | KB-V1 cytotox
CCOC(=O)c1ccc(Nc2cc(C)nc(-c3ccccc3O)n2)cc1 | n | n | 68 | n | n | n
CCn1cc(C(=O)OCC(=O)c2cc(C)n(-c3cccc(C(F)(F)F)c3)c2C)c(=O)c2ccc(C)nc21 | n | n | n | n | n | 23µM
COc1ccc(N2CC(NC(=O)C3CC3)CC2=O)cc1 (centres undefined) | x | x | n | x | x | x
COC(=O)[C@]1(C)N[C@H](CN(C)C(=O)Nc2ccc(Cl)cc2)[C@@H]2C(=O)N(Cc3ccccc3)C(=O)[C@@H]21 | n | u | n | n | n | n
C=C1CCN([C@H](C(=O)NCc2ccc(Cl)cc2)C(C)C)S(=O)(=O)c2ccccc21 | n | n | n | n | n | n
COc1ccc(Oc2nc(-c3ccccn3)nc3ccccc23)cc1 | u | n | n | n | u | u
CC(C)(C)c1nn(-c2ccccc2)c2[nH]c(=O)c(CNCc3ccco3)cc12 | n[9.22 µM] | n | n | u | u | u
CCN1C=CC(=C2C(=O)c3ccccc3C2=O)C=C1 | n | n | n | n | 15µM | 8.2µM
C=CCn1c(=O)c(C(=O)Nc2ccccc2C)c(O)c2ccccc21 | n | n | n | 18.4µM | u | u
Cc1csc(CNc2ncnc3ccc(-c4cccc(Cl)c4)cc23)c1 | n | x | x | n | n | n
Cc1ccc(C(=O)/C=C/c2ccc(Br)cc2)o1 | 18µM | n | n | 7.3µM | n | n
CC(=O)N1CCN(c2csc3ccc(F)cc3c2=O)CC1 | x | x | n | x | n | n
CCOc1ccc2nc(NCCNC(=O)CC)c(C#N)cc2c1 | u | n | n | u | n | u
CC(NCCCSc1ccccc1)C(O)c1ccc(O)cc1 (centres undefined) | x | -62 | n | x | n | n
COc1ccc(C)cc1NC(=O)C1CCN(S(=O)(=O)c2c(C)noc2/C=C/c2ccco2)CC1 | x | x | n | x | x | x
O=[N+]([O-])c1ccc(Sc2ncccn2)c([N+](=O)[O-])c1 | u | n | n | 18µM | n | n
Cc1cccc(CCNS(=O)(=O)c2ccc(S(=O)(=O)N3CCCCC3)cc2)c1 | n | n | n | n | n | n
COc1ccc(Cn2c(SCC(=O)NCc3ccc(Cl)cc3)nc3ccsc3c2=O)cc1 | x | x | n | x | n | n
CCOC(=O)c1cc(-c2ccc(C)cc2)n(CCCC(=O)Nc2cc(C)ccc2C)c1 | x | x | n | x | n | n
C=CCc1ccccc1OCCSc1nc(-c2ccccc2F)nc2cc(=O)[nH]n12 | x | x | n | x | n | n
S=C(NCCc1ccccc1)Nc1ccccn1 | n | n | n | n | n | 16.4µM
Cc1ccc(NC(=O)CSc2[nH]c(=O)ncc2C)cc1 | x | x | n | x | n | n
Cc1cccc(N2CCN(C(=O)Cn3cccc3C(=O)c3ccccc3)CC2)c1C | u | n | n | u | u | 16.4µM
CC(C)C(=O)NC(c1cccc([N+](=O)[O-])c1)c1ccc2cccnc2c1O (centres undefined) | n[9.22 µM] | n | n | u | u | u
c1ccc2oc(-c3nn4c(Cn5cnc6ccccc65)nnc4s3)cc2c1 | n | n | n | n | n | n
SMILES | SW480 rereplic | DRD3 antagonist | D3 ag | MCF10A rereplic | KB-3-1 tox | KB-V1 cytotox
COc1ccccc1NC(=O)Cn1nc(C(F)(F)F)c2c1CCCC2 | n | n | n | n | n | 21µM
O=C(NCc1ccccc1C(F)(F)F)c1cccc2c1C(=O)c1ccc(N3CCCCC3)cc1S2(=O)=O | n | n | 32.9 | n | n | n
COc1cccc(Oc2cnc(N)nc2-c2ccc(OC)cc2O)c1 | 7.3µM | n | n | 6.5µM | 6.5µM | 2.6µM
O=C(/C=C/c1ccc(Cl)cc1)c1ccc([N+](=O)[O-])o1 | u | -101 | n | 8.2µM | u | u
Cc1cc(C)nc(-n2nc(C)c3c2NC(=O)CC3c2ccccc2OC(C)C)n1 (centres undefined) | x | x | n | x | n | n
O=C1c2cccc(OCC(=O)N3N=C(c4cccs4)CC3c3ccc(F)cc3)c2CCN1Cc1cccnc1 (centres undefined) | x | u | n | u | n | 20.6µM
CCC(=O)C1=C(c2ccc(F)cc2)N(C(=O)CC)n2cnnc2S1 | x | x | n | x | x | x
COc1ccc(NC(=S)Nc2ccc(N)c([N+](=O)[O-])c2)cc1 | n | -81.9 | n | n | n | n
COc1ccc(-c2nnc3ccc(SC(C)C)nn23)cc1OC | x | x | x | x | n | 21µM
CCCn1c(NCc2ccco2)nc2c1c(=O)n(C)c(=O)n2C | n | n | n | n | u | 14.6µM
CCOC(=O)C1(CCc2ccccc2)CCN(Cc2ccc(O)cc2)CC1 | n[1.84 µM] | -57 | n | n | n | n
O=c1c2cc(N3CCOCC3)ccc2[nH]c(=S)n1Cc1ccco1 | u | n | n | u | n | 13µM
CN(C(=O)COC(=O)c1ccccc1C(=O)c1ccccc1)c1ccccc1 | n | n | n | n | n | 21µM
Cc1c(OCC(=O)NC2CC(C)(C)NC(C)(C)C2)ccc2c3c(c(=O)oc12)CCC3 | u | n | n | n | n | n
COc1cc(/C=C2/SC(=NCc3ccccc3)N(Cc3ccccc3)C2=O)ccc1O | n | n | n | 5.8µM | n | u
O=C1OCC/C1=C\c1ccccc1 | n | n | n | n | n | n
N/C(=N\c1nc(CSc2nc3ccccc3s2)cc(=O)[nH]1)Nc1ccc(F)cc1 | n | n | n | u | 11.6µM | n
Cc1cc(C)cc(SCc2noc(C(=O)NCc3ccccc3)c2C(=O)NCc2ccccc2)c1 | n | n | n | 4.6µM | n | n
Cc1c(CC(=O)O)c(=O)oc2c(C)c3occ(-c4ccc(Br)cc4)c3cc12 | n | n | n | u | n | n
Cc1c(NC(=O)C(C)(C)Oc2ccc(Cl)cc2)cccc1-c1nc2ccccc2o1 | x | x | n | x | n | n
Cc1ccc(OCC(=O)Nc2nnc(S(=O)(=O)N3c4ccccc4CC3C)s2)cc1 (centres undefined) | x | x | n | x | n | n
O=CN1CCN(C(=O)c2cc3cc(Cl)ccc3[nH]2)CC1 | 5.2µM | n | n | u | n | n
O=C(NCCN1CCN(c2ccccc2)CC1)Nc1cccc(Br)c1 | n | -75 | n | n | n | n
O=C(Cc1ncc(C(F)(F)F)cc1Cl)N1CCN(c2ccc(F)cc2)CC1 | n | n | n | n | n | n
CCOC(=O)C1=CN(Cc2cccc(F)c2)S(=O)(=O)N(CC)C1c1ccccc1 (centres undefined) | u | n | n | n | u | u
O=C(OCc1nnc(-c2ccc([N+](=O)[O-])cc2)o1)c1ccc(F)c(S(=O)(=O)N2CCOCC2)c1 | n | n | n | n | n | n
COc1ccc(Cn2c(C3CC3)nc3ccc(NC(=O)C4CC4)cc3c2=O)cc1 | n | n | n | n | u | 23µM
COc1ccccc1CCNC(=O)C(=O)NCC(c1cccnc1)N1CCN(c2ccccc2)CC1 (centres undefined) | x | x | n | x | u | n
